According to PubChem BioAssay AID1832 (Broad Institute, 2009):
Out of some 300,000 compounds screened, about 1,100 (0.37%) were called active.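 How the source made its calls: active means inhibition past about -25% in most replicates, and total fluorescence under double the plate's negative control median (limit read from the data); inconclusive means replicates evenly split on the limit, or fluorescence at least double controls; inactive means too little inhibition in most replicates.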 Only a selection was taken, and actives are over-represented in it overall.

These compounds were tested against Zinc finger protein mex-5 (Caenorhabditis elegans) (UniProt Q9XUB2) (assay: MEX-5 zinc finger RNA-binding disruptors – biochemical, C. elegans, fluorescence polarization, MLPCN library, primary screen (AID 1832;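 further: 0% = DMSO and -100% = 5 µM competing unlabeled TCR2 RNA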)). Settings: MEX-5/FITC-TCR2 RNA binding, at 10 µM, stronger effect = lower value.
Zinc finger protein mex-5 (Caenorhabditis elegans), sequence (Q9XUB2 whole entry, looked up): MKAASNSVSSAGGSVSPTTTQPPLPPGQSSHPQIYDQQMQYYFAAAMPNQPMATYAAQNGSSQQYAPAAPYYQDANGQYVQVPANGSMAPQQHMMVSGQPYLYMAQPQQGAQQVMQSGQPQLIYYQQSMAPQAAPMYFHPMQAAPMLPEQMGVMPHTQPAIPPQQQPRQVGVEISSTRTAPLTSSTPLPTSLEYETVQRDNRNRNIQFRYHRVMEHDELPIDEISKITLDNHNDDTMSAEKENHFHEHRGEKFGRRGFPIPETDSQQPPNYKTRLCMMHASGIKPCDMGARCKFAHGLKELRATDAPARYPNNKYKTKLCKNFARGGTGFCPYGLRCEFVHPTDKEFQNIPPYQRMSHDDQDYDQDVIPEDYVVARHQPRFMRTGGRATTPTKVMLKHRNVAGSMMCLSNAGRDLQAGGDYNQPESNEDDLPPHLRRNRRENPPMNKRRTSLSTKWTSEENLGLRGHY

SMILES | activity score (negative = inhibition of binding)
CCCc1nnc(NC(=O)CCC(=O)N2CCN(S(=O)(=O)c3ccc(OC)cc3)CC2)s1 | 2.03% (inactive)
CC(C)[C@H](NC(=O)N1c2ccccc2NC(=O)[C@@H]1C(C)C)C(=O)N[C@H](C(=O)O)c1ccccc1 | 1.76% (inactive)
CCCCCCn1c(CN2CCCC(C)C2)nc2c1c(=O)n(C)c(=O)n2C (stereo not given) | -0.485% (inactive)
Cc1ccccc1NC(=S)NC(=O)Cc1ccc(Cl)cc1 | 0.984% (inactive)
Cc1cccc(NC(=O)c2nc(S(=O)(=O)Cc3ccccc3)ncc2Cl)c1 | 2.04% (inactive)
Brc1ccc(C2=CC(c3ccco3)n3ncnc3N2)cc1 (stereo not given) | -46.2% (active)
O=c1ccc(-c2ccc(S(=O)(=O)Nc3ccccc3)o2)n[nH]1 | 1.3% (inactive)
O=C(COc1ccc(Cl)cc1Cl)N/N=C/c1ccccn1 | 4.25% (inactive)
O=C(N/N=C\c1ccc(-c2ccc(Cl)c(Cl)c2)o1)C(=O)N1CCCC1 | -55.2% (active)
Cc1cc(NC(=O)CCC(=O)N(Cc2ccccc2)C(C(=O)NC2CCCC2)c2ccc(C)o2)no1 (stereo not given) | -2.13% (inactive)
COc1ccc(C(=O)c2c(C)c(CCC#N)n3ccccc23)c(OC)c1 | -2.13% (inactive)
CCCCN(C(=O)c1ccc(OC(F)(F)F)cc1)c1c(N)n(CCC)c(=O)[nH]c1=O | 1.98% (inactive)
CCOC(=O)COc1cc(O)c2c(=O)cc(-c3ccccc3)oc2c1 | 0.422% (inactive)
COc1ccc(CC(=O)Nc2c(C(N)=O)oc3ccccc23)cc1 | 0.725% (inactive)
CCCCn1c(N)c(N(Cc2ccccc2OC)C(=O)COc2cc(C)ccc2Cl)c(=O)[nH]c1=O | -0.677% (inactive)
Cc1cc(NC(=O)CSc2nc(=O)cc(N)n2-c2ccc(F)cc2)no1 | 3.29% (inactive)
Cc1cc(C)nc(N/N=C/c2ccc([N+](=O)[O-])o2)n1 | -9.59% (inactive)
CN1c2ccc(C=O)c3c(C=O)ccc(c23)N(C)C1(C)C | -35.3% (active)
Cc1ccc(C2NC(=S)NC3=C2N2CCC3CC2)cc1 (stereo not given) | 0.478% (inactive)
CCCCC1N2CC3([N+](=O)[O-])CN1CC([N+](=O)[O-])(C2)C3(C)C (stereo not given) | -0.199% (inactive)
Cc1cccc(NC(=O)COC(=O)CCc2ccccc2)c1C | 0.968% (inactive)
COc1ccc(C(=O)/C=C/c2ccc(-c3ccccc3)cc2)cc1CSCC(=O)O | -31.8% (active)
CN(C)/C=C1/Nc2ccccc2C1=O | -9.39% (inactive)

SMILES | activity score (negative = inhibition of binding)
COc1ccccc1OCCOc1ccc(/C=C2\C(=N)N3N=C(C)SC3=NC2=O)cc1 | 0.998% (inactive)
CCN1C(=NCC(C)C)N[C@@H](CCc2ccccc2)[C@H](C(=O)NCC(C)C)[C@H]1C | 0.663% (inactive)
CC(OC(=O)c1ccc2noc(-c3ccccc3)c2c1)C(N)=O (stereo not given) | -5.27% (inactive)
O=C(NCCCN1CCOCC1)C1CCCN(S(=O)(=O)N2CCCCC2)C1 (stereo not given) | 0.135% (inactive)
CC(=O)n1c(C=Nc2ccccc2)c(O)c2ccccc21 | -52.6% (active)
Cc1ccc(Cn2c(=N)c(S(=O)(=O)c3ccc(C)cc3)cc3c(=O)n4ccccc4nc32)cc1 | 6.5% (inactive)
Cc1cc(C)nc(NNC2=CC(=O)CC(C)(C)C2)n1 | -66.2% (active)
CCOCCCNC(=O)C(NC(=O)CNC(=O)c1ccccc1)c1ccc(OC)cc1 (stereo not given) | -1.36% (inactive)
CCOc1ccc(C(=O)NC2CCN(CC(=O)NCc3cccs3)CC2)cc1 | -1.2% (inactive)
CN(C)Cc1c(O)ccc2occ(C(O)c3ccccc3)c12 (stereo not given) | 1.82% (inactive)
Oc1c(Cl)cc(Cl)c(Cl)c1Cc1c(O)c(Cl)cc(Cl)c1Cl | -82.9% (active)
Cc1cccn2c(=O)c3cc(C(=O)NCCN4CCOCC4)c(=N)n(Cc4cccnc4)c3nc12 | -41.6% (active)
COc1cc(C(=S)N2CCOCC2)cc(OC)c1OC(=O)c1ccc([N+](=O)[O-])cc1[N+](=O)[O-] | -2.68% (inactive)
O=C1N/C(=C/c2cccn2-c2ccccc2)C(=O)N1c1cccc(Cl)c1 | 3.72% (inactive)
Cc1nn(C(C)C(=O)N2CCOCC2)c(=O)c2nn(-c3ccccc3)c(C)c12 (stereo not given) | -34.7% (active)
COc1cc(S(=O)(=O)N2CCN=C2c2ccccc2)ccc1Cl | 3.19% (inactive)
COc1ccccc1Oc1nc(-c2cccnc2)nc2ccccc12 | 3.68% (inactive)
COc1ccc(/C=C2\SC(=S)N(CCCC(=O)NC3CCCC3)C2=O)cc1OC | -48.2% (active)
CC(=O)Nc1ccc(Nc2nc3c(S(=O)(=O)c4ccc(C)c(C)c4)nnn3c3ccccc23)cc1 | -3.46% (inactive)
O=C(Cn1cncn1)N/N=C/c1c2ccccc2cc2ccccc12 | -30% (active)
Cc1ccc(-c2nn(-c3ccccc3)cc2/C=C2\SC(=S)N(CCCCCC(=O)O)C2=O)o1 | -7.25% (inactive)
Cc1cccn2c(=O)c3cc(C(=O)NCC4CCCO4)c(=N)n(Cc4ccc(F)cc4)c3nc12 (stereo not given) | -0.627% (inactive)
COc1cc(/C=C2/C(=O)ON=C2C)ccc1OCc1cccc(F)c1 | -9.55% (inactive)

SMILES | activity score (negative = inhibition of binding)
COc1cc(/C=C2/C(=O)ON=C2C)ccc1OCc1ccccc1F | -63.3% (active)
CC(C)NC(=S)Nc1cccc2cnccc12 | 0.93% (inactive)
CN(C)c1ccc(NC(=S)N(CCc2ccccc2)C2CC(=O)N(c3c(Cl)cccc3Cl)C2=O)cc1 (stereo not given) | 0.224% (inactive)
Cc1c(NC(=O)c2coc(=O)c(Br)c2)c(=O)n(-c2ccccc2)n1C | -44.8% (active)
CCN1CC=C2C(C#N)=C(N)C(C#N)(C#N)[C@H](c3ccoc3)[C@H]2C1 | -84.8% (active)
COc1ncnc2c1N=C1CC(C)(C)CC(N)=C1S2 | -36.1% (active)
CCCNC(=O)N1CCC(c2ccc3c(c2)OCO3)CC1 | 2.15% (inactive)
CC(C)(C)N(Cc1ccccc1)C(=O)c1ccncc1 | 0.0862% (inactive)
CCOc1ccc(C2=CC(c3ccccc3)n3ncnc3N2)cc1 (stereo not given) | 0.973% (inactive)
CCOc1ccc(N=Cc2c(O)n(-c3cccc(C)n3)c(=O)c3ccccc23)cc1 | -1.96% (inactive)
COc1ccc(CCNS(=O)(=O)c2cc3c(cc2C)NC(=O)CO3)cc1OC | 0.926% (inactive)
COc1ccc(C(=O)NNC(=O)c2cnccn2)cc1[N+](=O)[O-] | -64.4% (active)
O=C(Nc1cc2c3c(c1)C1CCCC1CN3CC1CCCC21)c1ccc([N+](=O)[O-])cc1 (stereo not given) | 0.805% (inactive)
COc1ccc(-c2nc(CS(=O)CC(=O)NCc3ccccc3)c(C)o2)cc1OC (stereo not given) | 2.34% (inactive)
CC(C)C[C@H](NC(=O)N1CC(=O)Nc2ccccc21)C(=O)N[C@H](Cc1ccccc1)C(=O)O | 2.99% (inactive)
COCCn1c(N)c(N(Cc2ccccc2)C(=O)C2CCCCC2)c(=O)[nH]c1=O | 1.74% (inactive)
c1ccc2c(c1)CCc1snnc1-2 | 2.39% (inactive)
COc1ccc(C(=O)O/N=C(\N)c2ccccn2)cc1[N+](=O)[O-] | -0.00548% (inactive)
O=C(N/N=C/c1ccc([N+](=O)[O-])o1)c1cn(-c2ccccc2)nc1-c1ccc(F)cc1 | -3.11% (inactive)
C[C@@H](C(=O)Nc1ccc2ccccc2c1)[C@@H]1C[C@@]1(C)[C@@H](NC(=O)c1cccnc1)c1ccccc1 | 2.99% (inactive)
COC(=O)c1ccc(NC(=S)Nc2cccc(C)n2)cc1 | -0.058% (inactive)
NS(=O)(=O)c1ccc(N=Nc2c(O)[nH]c3ccc(Br)cc23)cc1 | -2.29% (inactive)
O=C(Cn1nc(C(=O)O)c2ccccc2c1=O)Nc1ccc(F)cc1 | -2.04% (inactive)

SMILES | activity score (negative = inhibition of binding)
COC(=O)c1ccc(COc2ccc(/C=C/C(=O)c3ccc(OC)c(CSCC(=O)O)c3)cc2OC)cc1 | -5.72% (inactive)
O=C(Nc1c2c(nn1-c1cccc(Cl)c1)CS(=O)(=O)C2)c1cccs1 | -4.55% (inactive)
O=C1c2ccccc2C(Nc2ccc3c(c2)OCCO3)N1Cc1ccco1 (stereo not given) | -1.03% (inactive)
CC(Cc1ccccc1)C(=O)N(C)Cc1ccccc1 (stereo not given) | 2.02% (inactive)
O=C(NCC1CCCO1)C1CCN(C2CCN(C(=O)C3CCCCC3)CC2)CC1 (stereo not given) | -0.223% (inactive)
COCCN1C=C2C(=O)C(C)(OC(=O)C3CCCC3)C(=O)C=C2C=C1c1ccsc1 (stereo not given) | -2.5% (inactive)
Cc1nc(CN(C)C(=O)CC2C(=O)NCCN2Cc2ccc(F)cc2)cs1 (stereo not given) | -3.2% (inactive)
COc1ccc(C(=O)/C=C/c2cccnc2)c(OC)c1 | 0.878% (inactive)
COc1ccc(CNC(=O)COc2cccnc2[N+](=O)[O-])cc1 | 0.235% (inactive)
COc1ccc(-c2onc3ccc(C(C)=O)cc23)cc1 | -69.7% (active)
Cc1cc([N+](=O)[O-])ccc1NC(=O)c1ccc(NC(=O)C(C)C)cc1 | 0.662% (inactive)
CCOC(=O)N1CCC(NC(=O)C(NS(=O)(=O)c2ccc3c(c2)CCN3C(=O)CC)C(C)C)CC1 (stereo not given) | -1.98% (inactive)
O=S(=O)(c1ccccc1)N1CCC(c2ccccc2)CC1 | -0.204% (inactive)
COc1ccc(-c2n[nH]c3c2CN(C(=O)c2ccc(F)cc2)CC3)cc1 | 0.485% (inactive)
NC(=O)c1nsc(C(=O)N(CCCN2CCOCC2)C(C(=O)NC2CCCCC2)c2ccc(Cl)cc2)c1N (stereo not given) | -0.973% (inactive)
CCN(Cc1ccccc1)S(=O)(=O)c1cc2c3c(c1)CCN3C(=O)CC2 | 1.24% (inactive)
Cc1nn(CC(=O)N2CCCCC2)c(=O)c2nn(-c3ccccc3)c(C)c12 | -3.02% (inactive)
NS(=O)(=O)c1ccc(-c2ccc(/C=C3\SC(=O)NC3=O)o2)cc1 | -76.4% (active)
Cc1cccc(N=Nc2c(C)[nH]n(-c3ccccc3)c2=O)c1 | -1.5% (inactive)
COc1cccc(NC(=O)CS(=O)(=O)c2cn(CC(=O)N3CCOCC3)c3ccccc23)c1 | -1.81% (inactive)
COC(C(=O)NCc1ccccc1C)c1ccccc1 (stereo not given) | -0.406% (inactive)
